CaV13 ICDI inh: Primary screen for inhibitors of IQ motif and Ca2+-dependent inactivation inhibitor domain binding in CACNA1D, Förster resonance energy transfer in living cells, …; HEK cells, CFP/YFP FRET ICDI-IQ, plate reader, 10 min; percent FRET-ratio fall versus neutral wells; inhibition, % at 12.3 µM; 340,000 compounds, 0.098% hits; AID 743397;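 active means mean replicate inhibition of at least 30% and at least 1% of replicates passing that level; inconclusive means only one of the two criteria is met; inactive means neither criterion is met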;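 further: 0% = median of the neutral control wells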
ATG4B inhibitor: inhibitors of human ATG4B cysteine protease; Q9Y4P1; ATG4B cleavage of LC3-PLA2, NBD-HPC fluorescence, 1 h; inhibition, % at 8.33 µM; 340,000 compounds, 0.51% hits; AID 504462; in the data active means inhibition above about 40%
DSG3 Ab inh: inhibitors of pemphigus antibody binding to human desmoglein-3 | P32926 | DSG3-coupled beads, scFv-anti-DSG3-GFP binding, flow cytometry; hits give low values | binding (percent of control), % at 10 µM | 310,000 compounds, 0.48% hits | AID 588358;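 active means binding more than 3 SD below its plate's average and above zero; inconclusive means below that plate limit but binding exactly zero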;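 further: hits lower antibody fragment binding to DSG3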
Vif inh: blocks HIV Vif function. HEK293T cells, Vif self-association by quenched fluorescence, imaging, 24 h. inhibition, % at 7.49 µM. 340,000 compounds, 0.35% hits; in the data active means inhibition above about 50%, passing the limit was not always enough; inconclusive means no clear call, values can overlap the other calls; inactive means below about 31%
NSD2 HMT inh: inhibitors of human histone methyltransferase NSD2. O96028. NSD2 peptide methylation, AlphaScreen, 120 min. inhibition, % at 12.5 µM. 310,000 compounds, 0.54% hits. AID 743445
Target sequence (O96028 whole entry, looked up): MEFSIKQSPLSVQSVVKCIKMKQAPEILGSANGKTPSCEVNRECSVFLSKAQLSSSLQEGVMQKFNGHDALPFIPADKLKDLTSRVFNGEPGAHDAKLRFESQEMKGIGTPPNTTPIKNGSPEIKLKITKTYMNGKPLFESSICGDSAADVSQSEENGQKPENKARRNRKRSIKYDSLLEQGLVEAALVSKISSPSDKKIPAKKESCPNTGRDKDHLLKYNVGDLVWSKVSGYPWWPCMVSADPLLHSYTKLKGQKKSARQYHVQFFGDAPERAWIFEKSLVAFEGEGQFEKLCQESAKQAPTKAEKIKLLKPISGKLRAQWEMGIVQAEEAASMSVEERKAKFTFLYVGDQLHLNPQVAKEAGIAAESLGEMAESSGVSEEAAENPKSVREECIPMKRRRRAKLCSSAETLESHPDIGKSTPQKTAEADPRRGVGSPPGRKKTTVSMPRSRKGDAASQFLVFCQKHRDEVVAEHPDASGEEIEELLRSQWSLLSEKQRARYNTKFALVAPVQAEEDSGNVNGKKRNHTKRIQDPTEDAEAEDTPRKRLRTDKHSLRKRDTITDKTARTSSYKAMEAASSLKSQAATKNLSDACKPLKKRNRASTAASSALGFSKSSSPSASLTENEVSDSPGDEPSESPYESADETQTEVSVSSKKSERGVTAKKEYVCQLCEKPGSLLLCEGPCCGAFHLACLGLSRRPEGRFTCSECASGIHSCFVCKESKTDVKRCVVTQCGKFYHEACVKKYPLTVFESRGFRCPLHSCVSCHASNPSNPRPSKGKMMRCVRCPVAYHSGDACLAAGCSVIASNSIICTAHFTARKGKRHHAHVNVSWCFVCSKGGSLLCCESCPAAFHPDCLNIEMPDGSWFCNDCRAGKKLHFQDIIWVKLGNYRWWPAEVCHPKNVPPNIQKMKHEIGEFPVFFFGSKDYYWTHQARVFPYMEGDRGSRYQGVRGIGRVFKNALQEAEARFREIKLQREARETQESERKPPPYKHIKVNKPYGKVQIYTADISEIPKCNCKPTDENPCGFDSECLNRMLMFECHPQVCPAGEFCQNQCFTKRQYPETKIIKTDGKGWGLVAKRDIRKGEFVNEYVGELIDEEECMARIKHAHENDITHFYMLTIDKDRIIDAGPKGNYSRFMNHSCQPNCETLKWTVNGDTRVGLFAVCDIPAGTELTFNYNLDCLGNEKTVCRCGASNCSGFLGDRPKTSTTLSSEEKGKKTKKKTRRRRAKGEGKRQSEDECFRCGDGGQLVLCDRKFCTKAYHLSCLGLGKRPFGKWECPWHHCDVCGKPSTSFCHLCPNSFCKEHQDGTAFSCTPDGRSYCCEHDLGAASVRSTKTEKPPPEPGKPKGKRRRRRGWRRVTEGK
Glyco luc inh: blocks N-linked glycosylation in D54 reporter cells | D54 ERlucT glycosylation luciferase reporter, 24 h; percent of 100 nM tunicamycin response | reporter increase, % at 12.5 µM | 360,000 compounds, 0.23% hits;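 active means mean luciferase reporter signal, scaled so untreated is 0 and the glycosylation-blocking control 100, at or above a set limit in every replicate; inconclusive means mean reaches the limit but not every replicate does; inactive means mean below the limit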;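 further: luciferase carries N-glycosylation sites so blocking glycosylation raises the light; 0% = median of neutral control wells and 100% = median of 100 nM tunicamycin wells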
ATG4B conf: confirmation of human ATG4B inhibitors. shares compounds with ATG4B inhibitor. ATG4B protease fluorescent substrate cleavage assay. inhibition, % at 8.33 µM. 320 compounds, 92% hits. AID 504757; in the data active means inhibition above about 39%
PLA2 counter: counter-screen for ATG4B inhibitors: human phospholipase A2; shares compounds with ATG4B inhibitor; purified PLA2, NBD-C6-HPC fluorescence, 45 min; inhibition, % at 8.33 µM; 1,600 compounds, 66% hits; AID 588402
* marks the source's active call; other numbers are inactive results; ? = inconclusive; / = no result shown. Shown are actives, neighbours in structure and some others; about 1.9% of the full set was active somewhere. Unless noted, no stated cut-off is given here; in the data, active means inhibition above about 50%; inactive means the rest.

SMILES	CaV13 ICDI inh	ATG4B inhibitor	DSG3 Ab inh	Vif inh	NSD2 HMT inh	Glyco luc inh	PLA2 counter	others
O=C(COc1ccccc1[N+](=O)[O-])Nc1ccccc1N1CCCCC1	/	43*	108	-21	-1	-2	74*
Cc1ccc(C)c(S(=O)(=O)N2CCCC2CNC(=O)c2ccc([N+](=O)[O-])cc2)c1 (stereo not drawn)	-1	-10	111	-10	1	-2	/
Cc1sc2nc(C3CC3)nc(N3CCN(C(=O)c4ccc(Cl)cc4)CC3)c2c1C	-2	50*	/	-3	13	4	69*
Cc1ccc(Cl)cc1N1CCN(C(=O)CSc2nnc3n2C(C)(C)Cc2ccccc2-3)CC1	-6	44*	109	-6	-3	-3	69*
CCOC(=O)c1c(NC(=O)C2Cc3ccccc3C(=O)O2)sc2c1CCCC2 (stereo not drawn)	-6	3	92	-8	/	1	/
CN(C)c1ccc(-c2nnn(Cc3ccccc3Br)n2)cc1	-7	41*	100	1	2	-4	39	ATG4B conf=66*
CC(=NNC(=S)Nc1ccc(C)cc1)c1ccccn1	-7	0	90	-2	21	-5	/
CC1CCN(C(=O)c2[nH]cnc2C(=O)N[C@H](C)c2ccccc2)CC1	-5	-6	104	7	/	-1	/
O=C(Nc1nccs1)c1ccc(Cl)s1	8	-1	109	1	/	-2	/
COc1ccc(OC)c(-c2cc(C(=O)N3CCCc4ccccc43)no2)c1	-5	47*	99	-3	-1	-1	31	ATG4B conf=68*
Cc1nc(CSc2ccc(Cl)cc2)cc(NCc2ccccc2)n1	/	73*	115	4	1	1	79*
CCN(CC(=O)Nc1ccc2c(c1)OCCO2)C(=O)C1CC(=O)N(c2ccc(OC)cc2OC)C1 (stereo not drawn)	-6	-4	107	/	1	0	/
O=C(NCc1c(Cl)cccc1Oc1ccccc1)c1ccccc1	-5	47*	/	5	-2	-4	57*
Cc1ccc2nc(CSc3nnc(-c4ccco4)o3)cc(=O)n2c1	-4	1	/	3	0	3	/
O=C(CSc1nc2ccc(Cl)cc2[nH]1)NCCc1ccc(Cl)cc1	-14	46*	109	-1	2	-2	50*
O=[N+]([O-])c1cc2c(cc1/C=N/n1c(-c3ccccn3)n[nH]c1=S)OCO2	-3	9	100	1	-4	0	/
NC(=O)C1CCN(C(=S)c2ccc(-c3ccc(Br)cc3)o2)CC1	-5	51*	95	-1	-10	0	41
O=C(Nc1ccc(OC(F)(F)F)cc1)Nc1cccc([N+](=O)[O-])c1	-6	49*	109	-20	-4	-12	58*
O=C(CCN1C(=O)/C(=C/c2cccc(Br)c2)SC1=S)Nc1cccnc1	-17	7	83	6	0	-7	/
CCOc1ccc(N2CC(O)=C(c3nc4ccccc4c(=O)[nH]3)C2=N)cc1	-23	-14	104	2	0	1	/
O=C(c1cc(COc2c(F)cccc2F)on1)N1CCC(c2ccccc2Cl)C1 (stereo not drawn)	-20	40*	104	10	-2	1	55*
O=Cc1ccccc1OCCCOc1cccc2cccnc12	-1	65*	98	-2	1	10	75*
O=C(COc1ccccc1)Nc1ccccc1Cl	-4	-5	109	-2	-3	0	/
Cc1cc(NC(=O)c2ccc3c(c2)C(=O)N(C(C)(C)C)C3=O)no1	-6	7	101	1	0	1	/
CCOC(=O)c1ccc(NC(=S)N2CCSC2c2ccc(Cl)cc2)cc1 (stereo not drawn)	-5	1	80	-15	-4	2	/
SMILES	CaV13 ICDI inh	ATG4B inhibitor	DSG3 Ab inh	Vif inh	NSD2 HMT inh	Glyco luc inh	PLA2 counter	others
CCC1=Nc2cc(C(=O)N3CCCCC3)ccc2Sc2ccc(C)cc21	-5	52*	/	7	30	-2	57*
CCCN(CC1CC1)C(=O)CSc1ncnc2sc(C)c(C)c12	-7	53*	109	-10	0	0	56*
Cc1sc2nc(C3CC3)nc(N3CCN(S(=O)(=O)c4ccc(F)cc4)CC3)c2c1C	-9	14	102	-8	/	-6	/
O=C(Oc1c(-c2ccccc2)c(=O)n2c3c(cccc13)CC2)c1ccccc1	-5	70*	97	-7	-1	4	65*
Cc1sc2nc(C3CC3)nc(SCC(=O)N3c4ccccc4CC3C)c2c1C (stereo not drawn)	/	68*	104	-12	-1	-12	85*
O=C(Nc1nnc(CSCc2ccccc2F)s1)c1cccc([N+](=O)[O-])c1	-2	51*	100	-8	/	-1	58*
CSc1nc(N2CCOCC2)c2c(c1C#N)CC(C)(C)OC2	0	3	101	2	/	-1	/
COc1ccc(Br)cc1CNC(=O)C1CCN(S(=O)(=O)N2CCC(C)CC2)CC1	-5	42*	101	-3	/	-1	42	ATG4B conf=67*
COc1cc(C2Nc3cc(Cl)c(S(N)(=O)=O)cc3S(=O)(=O)N2)ccc1OCc1ccccc1 (stereo not drawn)	-2	84*	91	1	-1	-1	85*
CCc1ccc(Nc2ccc(C(N)=O)cc2[N+](=O)[O-])cc1	1	72*	86	-11	3	-1	81*
O=c1[nH]c(=S)[nH]c2c1C(c1ccc(Br)cc1)c1c([nH]c(=S)[nH]c1=O)O2	-19	53*	424	4	/	1	1	ATG4B conf=15
COCCN(C)C(=O)CCc1nnc(Cc2ccc(-c3ccccc3)cc2)o1	2	1	90	-6	-1	3	/
COc1ccc(-c2cc(-c3cc(C)ccc3O)[nH]n2)cc1	10	3	102	-11	-1	4	/
CCOc1cccc(-c2c(C(=O)N/N=C/c3ccc(C)o3)nnn2-c2nonc2N)c1	-3	-2	93	0	5	2	/
O=c1c(C/C=C/c2ccccc2)c(O)ccn1CCc1c[nH]c2ccccc12	-6	3	107	5	-2	1	/
CSc1n[nH]c2nc3c(c(=O)n12)C1(CCCCC1)Cc1ccccc1-3	-3	42*	97	-3	-162	2	33	ATG4B conf=46*

From PubChem BioAssay
